Source: PubChem BioAssay
In the library only some 10% were active in any assay of this set; here they are far more common.
NIH3T3 tox – NIH 3T3 cell cytotoxicity. AID 1345082. Potency, µM (top dose mostly 96.7 µM), for inactives: at the highest dose activity change, negative = cytotoxicity, hits mostly inhibitors. 4.3% of 94,000 active. NIH 3T3 viability, CellTiter-Glo ATP luminescence, 48-72 h; further: nearly all actives have a fitted effect of over 55% in size
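First NIH 3T3 cells are plated at 400 cells/well; next compound is pinned in; then plates incubate 48 or 72 hr at 37 °C; finally CellTiter-Glo is added and luminescence read after 10 min.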
hNpr1 antagonist – human Npr1 receptor antagonism; HEK293 hNpr1 GloSensor cGMP, ANP-stimulated luminescence; Potency, µM (top dose mostly 46.3 µM), without a hit: at the highest dose activity change, negative = inhibition, usual class: inhibitors; 1.6% of 76,000 active; AID 1347048; calls by dose curve; further: nearly all actives have a fitted effect of over 60% in size
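Compound pre-incubated 30 min at room temperature on GloSensor-loaded HEK293 cells stably carrying hNpr1 and the pGS-40F cGMP biosensor. Stimulation uses hNppA at 0.1 nM final; luminescence is taken at baseline and 20 min post-agonist.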
Luciferase inh – blocks purified firefly luciferase enzyme activity; P08659; purified P. pyralis luciferase, luminescence, biochemical; Potency, µM (top dose mostly 115 µM), most hits filed as inhibitors; 2.5% of 76,000 active; further: nearly all actives have a fitted effect of over 65% in size
Target sequence (P08659 whole entry, looked up): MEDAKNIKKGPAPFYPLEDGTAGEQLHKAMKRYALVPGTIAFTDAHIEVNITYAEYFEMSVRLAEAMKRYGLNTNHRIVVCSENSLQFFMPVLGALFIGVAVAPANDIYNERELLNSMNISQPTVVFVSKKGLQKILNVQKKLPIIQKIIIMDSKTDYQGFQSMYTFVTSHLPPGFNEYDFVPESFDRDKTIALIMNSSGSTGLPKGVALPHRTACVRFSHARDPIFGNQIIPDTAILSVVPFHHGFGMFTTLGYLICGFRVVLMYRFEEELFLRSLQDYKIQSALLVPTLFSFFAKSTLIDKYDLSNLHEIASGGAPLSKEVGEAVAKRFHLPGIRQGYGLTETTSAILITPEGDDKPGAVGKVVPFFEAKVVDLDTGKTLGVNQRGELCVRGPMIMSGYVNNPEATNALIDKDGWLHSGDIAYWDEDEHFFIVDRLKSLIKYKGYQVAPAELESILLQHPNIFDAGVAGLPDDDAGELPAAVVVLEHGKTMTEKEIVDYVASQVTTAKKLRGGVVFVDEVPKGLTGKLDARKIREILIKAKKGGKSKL
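Biochemical qHTS: compound (6-point titration) added to 10uM D-luciferin plus 10uM ATP in Tris acetate pH 7.5 buffer with Mg, Tween-20 and BSA, then purified enzyme at 10nM; light output imaged.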
HEK293 tox – kills HEK 293 cells | 6.6% of 94,000 active | HEK 293 viability, ATP luminescence (CellTiter-Glo), 48-72 h | Potency, µM (doses to about 115 µM), for inactives: at the top dose activity change, negative = cytotoxicity, most hits filed as inhibitors; further: nearly all actives have a fitted effect of over 60% in size
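Cytotoxicity was scored by loss of ATP-coupled luminescence (CellTiter-Glo) in HEK 293 cells. Compound treatment ran 48 or 72 hr at 37 degree Celsius, 5% CO2, 95% humidity.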
GPT2 inh – GPT2 alanine aminotransferase inhibition; Potency, µM (doses to about 57.7 µM), for the others: at the highest dose activity change, negative = inhibition, actives largely listed as inhibitors; Recombinant GPT2, coupled pyruvate oxidase/HRP Amplex Red fluorescence; 0.25% of 100,000 active; Q8TD30; AID 1671188; further: nearly all actives have a fitted effect of over 60% in size
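Fluorescence read-out: pyruvate from GPT2 turnover coupled to pyruvate oxidase, HRP and Amplex Red (0.2mM ThPP, 0.2U/mL PO and HRP, 50uM Amplex final). Substrates 250uM a-KG, 2mM L-alanine; enzyme 10ng/uL; 30 min RT.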
Starred values were filed as active, the others as inactive; i = inactive; ? = inconclusive; . = not tested or not shown; [ ] = dose if it differs, or a comment. Unless noted, the call rests on the fitted dose curve; in most records, active means well fitted curve in the direction sought with a large enough effect; inconclusive means small, poorly fitted or top-dose-only effect, or another doubt; inactive means no such curve, though single readings can be large; an effect the other way counts as inactive or inconclusive. On the % scale 0 is the no-effect control and ±100 the full control effect; potency means the concentration at half of the fitted maximal effect.

SMILES | NIH3T3 tox | hNpr1 antagonist | Luciferase inh | HEK293 tox | GPT2 inh
Cc1nn(-c2ccc(C(C)(C)C)cc2)c(C)c1[C@@H]1C=C[C@@H](NC(=O)Nc2ccccc2)C1 | ? | -21.2%[70.6 µM] | i | ? | -3.0%[88.5 µM]
COC(=O)C1=CO[C@@H](O[C@@H]2O[C@H](CO)[C@@H](O)[C@H](O)[C@H]2O)[C@@H]2[C@@H](C)[C@@H](OC(=O)/C=C/c3ccccc3)[C@@H](O)[C@H]12 | . | . | . | . | i
Cn1cnc(S(=O)(=O)N2CCCC(Cc3nncn3CC3CC3)C2)c1 (centres undefined) | i | 1.8% | i | -1.7% | i
O=C(C1CCCC1)N1CC2(CCN(C3CCCCC3)C2)Cc2ccccc21 (centres undefined) | ? | . | . | 44.7µM* | i
Cc1oc(-c2cccc(C(F)(F)F)c2)nc1CN1CCCC(CO)C1 (centres undefined) | -26.8% | 1.5% | i | ? | -4.2%
C=CCC1(C(=O)O)CCCN(C(=O)Cc2c[nH]c(=O)n(C)c2=O)C1 (centres undefined) | i | 4.3% | i | -0.8% | i
Cc1ccc(Nc2ccnc(N3CCCC(C(=O)NCc4ccc5c(c4)OCO5)C3)n2)cc1 (centres undefined) | 12.6µM* | . | . | 7.94µM* | i
COc1ccc(C2Cn3nnc(C(=O)N4CCN(C(=O)c5c(F)cccc5F)CC4)c3CO2)cc1 (centres undefined) | ? | -2.4% | i | ? | i
CN(C)CCNC(=O)c1nc2nc(-c3ccccc3)c(-c3cccc(CO)c3)cc2n1C | ? | -0.6%[70.6 µM] | i | ? | i
O=C(Nc1ccc(Cl)cc1)N1CCCN(c2ccc3nnc(-c4ccccc4)n3n2)CC1 | 28.2µM* | . | . | ? | .
COc1ccc(OC)c(CN2CCNc3cnc(-c4ccccc4)cc3C2)c1 | 89.1µM* | -21.6%[70.6 µM] | i | 56.2µM* | -9.2%[88.5 µM]
CC(=O)NC[C@H]1Cn2cc(-c3ccccc3)nc2CO1 | i | 5.1%[70.6 µM] | ? | i | -13.9%[88.5 µM]
COCCN1CCC(C(=O)Nc2ccc(Oc3ccccc3F)cc2)CC1 | ? | -2.5% | i | 50.1µM* | i
O=[S+]1([O-])NCC2(CCN(Cc3ccccc3C(F)(F)F)CC2)Nc2ccccc21 | i | 6.2% | i | ? | -7.3%
Cc1cc(C(=O)N2CCCCCCNC(=O)[C@@H]3CCC[C@@H]32)nn1C | -10.7% | -1.1% | i | ? | -23.8%
Cc1ccc(-c2cccc(CN3CCCC(NC(=O)C(C)(C)C)C3)c2)cc1Cl (centres undefined) | -26.5% | . | . | ? | .
COc1ccccc1-c1cccc(CN2CCCC(C(=O)NCC(F)F)C2)c1 (centres undefined) | ? | . | . | 39.8µM* | -4.5%
CC(=O)N1CCC2(CC1)OC(=O)N(Cc1ccccc1)C2(C)c1cccnc1 (centres undefined) | ? | 6.0%[70.6 µM] | i | i | i
CN1CCCN(C(=O)CCC[C@@H]2[C@H]3CCCN4CCC[C@@H](CN2Cc2cccnc2)[C@@H]34)CC1 | i | 0.6% | i | 3.0% | -5.1%
CC(=O)Nc1ccc(C(=O)NC2CCN(c3cc(-c4ccc(Cl)cc4)[nH]n3)CC2)cc1 | 22.4µM* | -25.3% | i | 31.6µM* | -3.9%
Cc1cccc(C(=O)NC2CCN(c3cc(-c4ccc(Cl)cc4)[nH]n3)CC2)c1 | ? | -2.0% | i | ? | -7.5%
Cc1ccc(C(=O)N2CCN(c3cc(-c4cccs4)[nH]n3)CC2)cc1 | 12.6µM* | -0.6% | i | ? | -0.2%
Clc1cccc(CN2CC(CNc3cccnc3)C3(C2)CN(c2ccccc2)C3)c1 (centres undefined) | ? | -20.3%[70.6 µM] | i | ? | -0.2%[88.5 µM]
COc1ccc(CCC(=O)Nc2nc3ccc(Cl)cc3s2)cc1OC | . | . | . | . | i
CC1(CNc2ccccc2)COc2ccc(C(=O)NCc3cccs3)cc2N1 (centres undefined) | ? | -2.1%[70.6 µM] | i | 100µM* | -9.7%[88.5 µM]
SMILES | NIH3T3 tox | hNpr1 antagonist | Luciferase inh | HEK293 tox | GPT2 inh
Cc1nn(C)c2nc(-c3ccccn3)nc(N3CCC(c4ccc(F)cc4)C3)c12 (centres undefined) | -27.2% | -7.3% | i | 39.8µM* | ?
CSc1ccc(-c2cccc(CN3CCC(NC(=O)Nc4ccc(Cl)cc4)CC3)c2)cc1 | 12.6µM* | . | . | 22.4µM* | .
O=C(C1CCCC1)N1CC2(CCN(CC3CC3)C2)Cc2ccccc21 (centres undefined) | 44.7µM* | . | . | 25.1µM* | ?
CNC(=O)Nc1cccn2nc(-c3ccccc3)nc12 | ? | -3.9% | 39.8µM* | ? | ?
COc1ccc(-c2cc(N3CCC(NC(=O)c4ccc(OC)c(F)c4)CC3)n[nH]2)cc1 | -16.4% | -11.1% | i | -13.1% | i
Cc1cc(F)ccc1OC1CN(Cc2ccc(C(F)(F)F)cc2)C1 | ? | -20.6%[70.6 µM] | i | 100µM* | i
CCc1noc(-c2cccn3c(CNC(=O)c4cccc(N(C)C)c4)nnc23)n1 | i | -1.0% | ? | i | 3.6%
COCc1cc(C[C@H]2CNCC[C@H]2CC(=O)N(C)Cc2ccccc2)no1 | -4.7%[174 µM] | -1.6%[70.6 µM] | i | -5.7%[172 µM] | i
O=C(NCCNC(=O)c1ccc(-c2cncnc2)cc1)c1ccc(F)cc1 | -20.4% | . | . | -4.0% | .
CC1(C)CC[C@]2(C(=O)O[C@@H]3O[C@H](CO)[C@@H](O)[C@H](O)[C@H]3O)CC[C@]3(C)C(=CCC4[C@@]5(C)C[C@@H](O)[C@H](O)[C@@](C)(CO)C5[C@H](O)C[C@]43C)C2C1 (some centres undefined) | . | . | . | . | i
C[S+](=O)([O-])N1CCC(Cn2ccc3c(N4CCOCC4)nc(-c4ccncc4)cc32)CC1 | 28.2µM* | 3.0% | i | ? | i
COCCNC(=O)[C@@H]1C[C@H](Oc2cccnc2)CN1C(=O)CCc1ccccc1 | -11.3% | 4.3% | i | -21.4% | i
O=C(c1ccccc1)N1Cc2ccccc2CC2(CCCCN2CC2CCNC2)C1 (centres undefined) | ? | . | . | 79.4µM* | 1.0%
COc1ccccc1-c1cnc(Nc2ccc(CN3CCN(C)CC3)cc2)c2c1CCO2 | 25.1µM* | -10.5%[70.6 µM] | ? | 35.5µM* | 2.7%[88.5 µM]
C[C@@H](NC(=O)NC(C)(C)C)c1onc(-c2ccc(Cl)cc2)c1C(=O)O | i | -2.6%[70.6 µM] | i | i | -4.1%[88.5 µM]
CN(C)c1cc(NCc2cccnc2-n2cnc3ccccc32)ncn1 | -2.2% | 7.7% | i | 4.8% | -2.7%[11.5 µM]
C=CCNC(=O)N[C@H]1CO[C@H]2[C@@H]1OC[C@@H]2Nc1nccc(-c2ccc(OC)cc2)n1 | ? | -1.9%[70.6 µM] | i | 89.1µM* | -0.7%[88.5 µM]
COC(=O)[C@@H]1Cc2c([nH]c3ccccc23)[C@H]2C[C@@H](NCCN3CCOCC3)C[C@@H](c3ccc(C(F)(F)F)cc3)N21 | 14.1µM* | ? | i | 7.94µM* | -17.9%
CC1Oc2ccc(NC(=O)c3ccccc3)cc2CN(Cc2ccc(Cl)cc2)C1=O (centres undefined) | ? | -18.0% | i | 8.91µM* | i
CC1=C[C@@H](CNC(=O)c2ccncc2)[C@H](C(C)C)C[C@H]1Cc1nnc(-c2ccncc2)o1 | ? | ? | i | 79.4µM* | i
